Usually inhibition stands for how much of the control response was suppressed.

This is an account of results in PubChem BioAssay.

The source made the active and inactive calls.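 The calls were made as follows, unless noted: active = compound that reduces growth-factor-driven endothelial tube area in a mixed cell culture, no cutoff stated; inactive = the rest.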

Experiment [1] can be described thus: stimulators of nuclear beta-catenin in C2C12, primary screen, imaging, WNT3A-conditioned medium, mouse C2C12, NPC library (AID 1117326; in the data active = nuclear beta-catenin stimulation mostly above about 4.2%, no sharp cut-off; inactive = mostly below about 10%). The conditions noted are these: stronger effect = higher value.
Experiment [2] in a line: stimulators of insulin release from INS-1E, primary screen, cell-based, 5 mM glucose, NPC library (AID 1117329;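 active = compound raises insulin release from rat beta cells at 5 mM glucose, no numeric limit stated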). The conditions noted are these: rat INS-1E insulin secretion, at 10 µM, stronger effect = higher value.
Experiment [3] in a line: growth inhibition of GSK3B-pretreated HCT116 cells – cell-based, CellTiter-Glo, 0.2 to 20 µM (AID 1117336;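 active = compounds lowering colon cancer cell viability after pretreatment blocking the GSK3B kinase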). The note with it: HCT116 viability after GSK3B inhibitor, at 20 µM, stronger effect = higher value. For orientation: In ATP-based viability assays light output follows the ATP content of the culture.
A short description of experiment [4]: inhibition of endothelial tube formation, primary screen, imaging, VEGF stimulated, CD31 staining, tube area, NPC library (AID 1117340). The note with it: VEGF-stimulated ADSC/ECFC co-culture, at 10 µM, stronger effect = higher value.
Experiment [5] is described as follows: glucagon-like peptide 1 release enhancers, primary assay, NCI-H716 cell line, NPC library (AID 1117341;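 active = compound raises GLP1 secretion from the human gut endocrine cells, with no numeric limit stated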). The conditions noted are these: NCI-H716 cells, at 10 µM, stronger effect = higher value.
Experiment [6] is described as follows: HCT116 colon cancer cell growth inhibition, primary screen, CellTiter-Glo luminescence, NPC library (AID 1117342;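 active = compounds that lower survival of HCT116 colon cancer cells in the luminescence readout, no numeric limit stated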). The conditions noted are these: at 20 µM (top of the series).
Experiment [7] is described as follows: CellTiter-Glo luminescent readout of SW480 viability loss, NPC library primary (AID 1117343;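 active = compounds that lower viability of the colon cancer cells in the luminescence readout, with no numeric limit stated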). The conditions noted are these: CellTiter-Glo luminescence; at 20 µM (top of the series).
Experiment [8] can be described thus: decreased DLD-1 cellular survival, CellTiter-Glo luminescent readout, NPC compound collection, primary HTS (AID 1117346;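 active = compounds that lower survival of DLD-1 colon cancer cells in the luminescence readout, no cutoff given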). The conditions noted are these: DLD-1 viability, CellTiter-Glo luminescence; at 20 µM (top of the series).
Experiment [9] has as its target 6-phosphogluconate dehydrogenase, decarboxylating (Homo sapiens) (UniProt P52209). As to the kind of experiment: 6PGD enzyme inhibitors, primary screen, biochemical, human, recombinant enzyme, NADPH absorbance (AID 1159550;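 active = at least 20% inhibition of 6-phosphogluconate dehydrogenase activity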). The note with it: recombinant 6PGD, NADPH absorbance 341 nm; at 10 µM; stronger effect = higher value.

Sequence of 6-phosphogluconate dehydrogenase, decarboxylating (Homo sapiens) (P52209 whole entry, looked up): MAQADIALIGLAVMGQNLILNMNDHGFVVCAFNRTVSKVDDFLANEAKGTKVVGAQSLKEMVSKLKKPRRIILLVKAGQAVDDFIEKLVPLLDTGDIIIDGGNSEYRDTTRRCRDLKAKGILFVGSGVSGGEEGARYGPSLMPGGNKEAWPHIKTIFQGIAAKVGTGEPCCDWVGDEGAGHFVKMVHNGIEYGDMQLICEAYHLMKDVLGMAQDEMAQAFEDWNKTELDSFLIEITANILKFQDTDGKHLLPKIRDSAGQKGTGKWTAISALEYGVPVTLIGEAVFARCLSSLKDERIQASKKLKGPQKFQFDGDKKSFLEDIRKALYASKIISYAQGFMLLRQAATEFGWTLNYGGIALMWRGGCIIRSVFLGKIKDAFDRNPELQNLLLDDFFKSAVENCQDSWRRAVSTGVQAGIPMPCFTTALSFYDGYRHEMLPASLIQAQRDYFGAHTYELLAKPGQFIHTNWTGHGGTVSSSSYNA

In the case of `Cc1nc2n(c(=O)c1CCN1CCC(c3noc4cc(F)ccc34)CC1)CCC[C@H]2O`, the nuclear beta-catenin stimulation in [1] (at 10 µM) is 0% (inactive); in experiment [1] (stimulation, at 2 µM), -0.1%. Moreover, the insulin secretion stimulation in [2] was 1.1% (inactive). The viability decrease in experiment [3] was -7.1% (inactive). The tube area decrease in experiment [4] was 8.8% (inactive). For the same compound, the GLP1 secretion stimulation in experiment [5] is -0.7% (inactive). Also, the inhibition of viability in experiment [6] was 20.5% (inactive). Further, the viability decrease (inhibition) in [7] is -9.1% (inactive); in experiment [8], -6.6% (inactive).
For `CCCCCCCCCCCCCCCCC(C(=O)O)C(O)(CC(=O)O)C(=O)O` (configuration not stated), the nuclear beta-catenin stimulation in experiment [1] (at 10 µM) is -0.9% (inactive); in [1] (stimulation, at 2 µM), -0.6%. Besides, in experiment [2], the insulin secretion stimulation was 3.2% (inactive). Moreover, the viability decrease in experiment [3] was 99.8% (active). In experiment [4], the tube area decrease is -7.3% (inactive). Besides, the GLP1 secretion stimulation in experiment [5] was -2.9% (inactive). In experiment [6], the inhibition of viability was 99.3% (active). In addition, the figures for the viability decrease (inhibition) in experiment [7] and in experiment [8] were 103% (active) and 102% (active), respectively.
On to `Cc1c[nH]c2ccccc12`, for which the nuclear beta-catenin stimulation is 2% (inactive) in [1] (at 10 µM) and 0.3% in experiment [1] (stimulation, at 2 µM). Further, the insulin secretion stimulation in experiment [2] is -2.3% (inactive). In addition, the viability decrease in experiment [3] is 3.8% (inactive). Moreover, the tube area decrease in experiment [4] was 5.5% (inactive). In addition, in experiment [5], the GLP1 secretion stimulation was -1.7% (inactive). Also, in experiment [6], the inhibition of viability is 10.3% (inactive). Moreover, the viability decrease (inhibition) in experiment [7] is 15% (inactive); in experiment [8], 10% (inactive).
On to `CCC(C)n1ncn(-c2ccc(N3CCN(c4ccc(OC[C@H]5CO[C@](Cn6cncn6)(c6ccc(Cl)cc6Cl)O5)cc4)CC3)cc2)c1=O` (some centres not stated), for which the nuclear beta-catenin stimulation in experiment [1] (at 10 µM) is 36.2% (inactive); in experiment [1] (stimulation, at 2 µM) it was 34.3%. In addition, in experiment [2], the insulin secretion stimulation was 0.4% (inactive). In addition, the viability decrease in [3] was 68.8% (active). Further, the tube area decrease in experiment [4] is 96.5% (active). Moreover, the GLP1 secretion stimulation in experiment [5] is 2.2% (inactive). Also, the inhibition of viability in [6] was 75.3% (active). Further, the viability decrease (inhibition) in [7] was 112% (active); in experiment [8], 40.6% (inactive).
As for `O=C(O)CSCC(=O)NC1CCSC1=O` (configuration not stated), the nuclear beta-catenin stimulation in experiment [1] (at 10 µM) is -0.4% (inactive); in [1] (stimulation, at 2 µM), 1.1%. Besides, the insulin secretion stimulation in experiment [2] was -1.9% (inactive). Moreover, in experiment [3], the viability decrease is -4% (inactive). Besides, in experiment [4], the tube area decrease was -2.7% (inactive). For the same compound, the GLP1 secretion stimulation in experiment [5] is -0.3% (inactive). Also, the inhibition of viability in experiment [6] was 9% (inactive). The viability decrease (inhibition) in [7] is 15.2% (inactive); in experiment [8], -4.25% (inactive).
With `CC1=C(C)C(=O)C(C(CCCCCC(=O)O)c2ccccc2)=C(C)C1=O` (configuration not stated), the nuclear beta-catenin stimulation in experiment [1] (at 10 µM) was 0% (inactive); in experiment [1] (stimulation, at 2 µM), -1%. In addition, in experiment [2], the insulin secretion stimulation is -0.1% (inactive). Moreover, in experiment [3], the viability decrease is 20.4% (inactive). Also, the tube area decrease in experiment [4] is -6.8% (inactive). The GLP1 secretion stimulation in [5] was 4% (inactive). Also, in [6], the inhibition of viability was -4.2% (inactive). The values for the viability decrease (inhibition) in [7] and in [8] were -12.9% (inactive) and -13.3% (inactive), respectively.
Turning to `NC(N)=NCCN1CCCCCCC1`, the nuclear beta-catenin stimulation in experiment [1] (at 10 µM) is 0.1% (inactive); in [1] (stimulation, at 2 µM) it was -0.3%. Also, in experiment [2], the insulin secretion stimulation was -1.2% (inactive). The viability decrease in experiment [3] is 1.25% (inactive). For the same compound, in [4], the tube area decrease was 3.7% (inactive). Further, the GLP1 secretion stimulation in [5] is -0.1% (inactive). Besides, the inhibition of viability in experiment [6] is 30% (inactive). Besides, the viability decrease (inhibition) in experiment [7] is -11.2% (inactive); in experiment [8], 23.4% (inactive). Also, in [9], the inhibition is 10.5% (inactive).
On to `C[n+]1c2cc(N)ccc2cc2ccc(N)cc21` (tested in a mixture with another compound), for which the nuclear beta-catenin stimulation in [1] (at 10 µM) is 123% (active); in experiment [1] (stimulation, at 2 µM), 8%. The insulin secretion stimulation in experiment [2] is 0.4% (inactive). Besides, the viability decrease in experiment [3] was 70.5% (active). For the same compound, in experiment [4], the tube area decrease was -105% (inactive). In experiment [5], the GLP1 secretion stimulation is 5.7% (inactive). The inhibition of viability in [6] is 83.8% (active). The values for the viability decrease (inhibition) in experiment [7] and in [8] were 68.8% (active) and 95.2% (active), respectively.
Consider `CC(=O)Oc1ccc(C(c2ccc(OC(C)=O)cc2)c2ccccn2)cc1`, for which the nuclear beta-catenin stimulation was -0.9% (inactive) in [1] (at 10 µM) and -2.7% in [1] (stimulation, at 2 µM). Besides, the insulin secretion stimulation in experiment [2] is 2.65% (inactive). In addition, the viability decrease in experiment [3] is 41.4% (inactive). For the same compound, in [4], the tube area decrease was 15.6% (inactive). Further, in experiment [5], the GLP1 secretion stimulation is 5.8% (inactive). Moreover, in experiment [6], the inhibition of viability is 67.8% (active). In addition, the viability decrease (inhibition) in experiment [7] is -6% (inactive); in [8], 53.5% (active). Moreover, the inhibition in experiment [9] was 4.53% (inactive).
Turning to `O=C(O)CCC(=O)c1ccc(-c2ccccc2)cc1`, the nuclear beta-catenin stimulation in [1] (at 10 µM) is 4.2% (inactive); in [1] (stimulation, at 2 µM) it was 0.6%. Further, the insulin secretion stimulation in [2] was 1.1% (inactive). Besides, the viability decrease in experiment [3] was -13% (inactive). Further, the tube area decrease in experiment [4] was 14.5% (inactive). Further, the GLP1 secretion stimulation in experiment [5] was 0.1% (inactive). The inhibition of viability in [6] was 12.7% (inactive). Further, the viability decrease (inhibition) is 13.6% (inactive) in [7] and 0.4% (inactive) in experiment [8]. Besides, the inhibition in experiment [9] was 8.67% (inactive).
Turning to `CN1CCN(c2cc3c(cc2F)c(=O)c(C(=O)O)cn3-c2ccc(F)cc2)CC1`, the nuclear beta-catenin stimulation in experiment [1] (at 10 µM) was 0.8% (inactive); in experiment [1] (stimulation, at 2 µM), 0.3%. Moreover, the insulin secretion stimulation in experiment [2] was -1.1% (inactive). In addition, in experiment [3], the viability decrease is 9.9% (inactive). The tube area decrease in experiment [4] is -7.2% (inactive). Further, the GLP1 secretion stimulation in experiment [5] was 0.1% (inactive). Also, the inhibition of viability in [6] is 17.4% (inactive). Besides, the viability decrease (inhibition) in experiment [7] is -0.8% (inactive); in [8], 2.2% (inactive).
Turning to `C[N+]1(C)[C@@H]2CC(OC(=O)[C@H](CO)c3ccccc3)C[C@H]1[C@@H]1O[C@@H]12` (some centres not stated), the nuclear beta-catenin stimulation in experiment [1] (at 10 µM) is 1.5% (inactive); in experiment [1] (stimulation, at 2 µM), 0.9%. In addition, the insulin secretion stimulation in experiment [2] was 0.2% (inactive). Further, the viability decrease in experiment [3] is -19.7% (inactive). For the same compound, the tube area decrease in experiment [4] is 5.6% (inactive). Further, the GLP1 secretion stimulation in experiment [5] is -2.3% (inactive). For the same compound, the inhibition of viability in [6] was 2% (inactive). Also, the viability decrease (inhibition) in experiment [7] was -6.3% (inactive); in [8], -6.1% (inactive). In addition, the inhibition in experiment [9] is 0.481% (inactive).
For `Cc1ccc(S(=O)(=O)NC(=O)NN2CC3CCCC3C2)cc1` (configuration not stated), the nuclear beta-catenin stimulation in experiment [1] (at 10 µM) is 0.7% (inactive); in experiment [1] (stimulation, at 2 µM), 1.2%. The insulin secretion stimulation in experiment [2] is 42.6% (active). For the same compound, the viability decrease in experiment [3] was -5.85% (inactive). Moreover, the tube area decrease in [4] is -26.1% (inactive). Also, the GLP1 secretion stimulation in [5] was 0.8% (inactive). In addition, the inhibition of viability in [6] was -22.6% (inactive). For the same compound, the viability decrease (inhibition) in [7] was 22.3% (inactive); in experiment [8] it was -0.5% (inactive). Besides, the inhibition in experiment [9] is 2.59% (inactive).
Consider `CC(=O)Nc1cccc(O)c1`, for which the nuclear beta-catenin stimulation in [1] (at 10 µM) was -0.7% (inactive); in experiment [1] (stimulation, at 2 µM) it was 2.5%. Further, the insulin secretion stimulation in [2] is 1.1% (inactive). In addition, in [3], the viability decrease is -1.55% (inactive). Moreover, the tube area decrease in experiment [4] is -19.6% (inactive). Moreover, in experiment [5], the GLP1 secretion stimulation was -0.3% (inactive). Moreover, in experiment [6], the inhibition of viability was -14.5% (inactive). For the same compound, the viability decrease (inhibition) in experiment [7] was 32.8% (inactive); in [8], 4.35% (inactive). Further, in [9], the inhibition is 11.9% (inactive).
